# From PubChem BioAssay
# A selection: hits, their analogues and other compounds. The true share with any hit is near 2.5%.
# LGR2 inh = inhibitors of bursicon-induced LGR2 CRE-luciferase signal, primary screen, cell-based, HEK293, CRE-luciferase reporter, bursicon stimulation; Drosophila bursicon receptor LGR2 (rickets); bursicon-stimulated, 4 h; inhibition, % at 9.99 µM; hit rate 0.35% among 380,000; AID 720647, 2013;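 active means drop in luminescence signal, shown as inhibition above about 50% in the replicate tests, limit read from the data, passing the limit was not always enough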;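 further: agonist challenge used bursicon conditioned medium at about half maximal strength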
# EWS-Fli inh = EWS/Fli-driven NR0B1 reporter inhibitors, primary screen, A673 cells, NR0B1 luciferase, luminescence, MLPCN library; viability-normalised; hit rate 0.67% among 350,000; AID 651661, 2012; inhibition, % at 12.6 µM;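 active means mean inhibition of at least 50% after viability correction, with every replicate also passing that limit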;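 further: firefly luciferase signal divided by Alamar Blue viability fluorescence both relative to DMSO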
# TWEAK-Fn14 inh = inhibitors of TWEAK-Fn14 signaling, primary screen, luciferase reporter cells, uHTS; TWEAK-stimulated Fn14 reporter cells, luciferase luminescence, 8 h; inhibition, % at 10 µM; hit rate 2% among 360,000; in the data active means inhibition above about 50%
# LMP1 NFkB inh = EBV LMP1-driven NF-kappaB luciferase reporter inhibitors, primary screen, cell-based, luminescence, single point; LMP1-induced NF-kappaB luciferase reporter cells; inhibition, % at 12.5 µM; hit rate 0.69% among 350,000; AID 504558, 2011; in the data active means inhibition above about 41%;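 further: 0% = neutral control wells and 100% = reference inhibitor control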
# TROY NFkB inh = inhibitors of TROY-driven NF-kB signaling, primary screen, Q293 LMP1-TROYcd cells, NF-kB luciferase, uHTS | hit rate 0.98% among 360,000 | inhibition, % at 10 µM | AID 1347056, 2019 | Q293 LMP1-TROYcd NF-kB luciferase reporter, 4 h;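 active means compounds whose plate-normalised and pattern-corrected inhibition of the luciferase reporter signal at the single screening dose is 50% or more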
# The depositor's hits bear a star; ? = inconclusive; · = not tested or not shown.
SMILES,LGR2 inh,EWS-Fli inh,TWEAK-Fn14 inh,LMP1 NFkB inh,TROY NFkB inh
C[C@H](CO)N1C[C@H](C)[C@@H](CN(C)C)Oc2ncc(C#CC3CCCCC3)cc2C1=O,-3,4,·,·,·
Cc1ccc(CSc2nc3ccncc3[nH]2)cc1,?,47,38,47*,-3
CCOC(=O)/C(=C\c1cccc(O)c1)c1nc2sc(C)c(C)c2c(=O)[nH]1,84*,-3,101*,3,37
CCOC(=O)/C(=C\c1cccnc1)C(=O)c1cc(C(C)=O)c(Nc2ccccc2)s1,·,·,106*,27,86*
CCCCN(C)C(=S)Nc1ccc2nc(N3CCN(CC)CC3)cc(C)c2c1,6,3,34,-1,62*
N#CC(c1cccc(Cl)c1)c1ccc2c(C(F)(F)F)cc(C(F)(F)F)nc2n1 (configuration not stated),·,·,45,35,64*
c1csc(-c2nnc(-c3ccc(N4CCOCC4)cc3)o2)c1,·,·,59*,21,-3
O=C1CC(c2ccc(O)c(O)c2)Oc2c1ccc(O)c2O (configuration not stated),32,-4,62*,0,-3
O=C(Cc1ccccc1)N1CC(=O)N2[C@H](C1)[C@@H](c1ccc(-c3ccc(F)cc3)cc1)[C@@H]2CO,2,0,·,·,·
Cc1ccc2c(c1)S/C(=C/c1ccc[n+](C)c1)N2CCO,36,20,4,1,-9
Cn1c(=NC(=O)c2ccccc2[N+](=O)[O-])sc2cc(S(C)(=O)=O)ccc21,12,·,51*,-2,7
O=C(CCCl)Nc1nc2c(s1)CCc1ccccc1-2,8,8,3,-16,-21
Cc1ccc(-c2cc(C(=O)Nc3ccc(S(=O)(=O)Nc4cc(C)on4)cc3)c3ccccc3n2)c(C)c1,·,·,-4,4,4
CCCCc1c(C)c(C#N)c2[nH]c3ccccc3n2c1=O,·,·,9,6,52*
O=C(C[C@H]1CC[C@@H]2[C@H](COC[C@H](O)CN2C(=O)c2ccc(F)cc2)O1)NCCCN1CCOCC1,7,1,·,·,·
O=C(O)c1ccc(Nc2ncnc3scc(-c4ccccc4)c23)cc1,-29,6,55*,-6,18
C[C@H](CO)N1C[C@H](C)[C@H](CN(C)Cc2ccc(Cl)c(Cl)c2)OCCCC[C@H](C)Oc2ccc(NS(=O)(=O)c3ccc(F)cc3)cc2C1=O,13,-5,·,·,·
O=C(CSc1nc2ncc(Br)cc2[nH]1)c1cccc([N+](=O)[O-])c1,-13,67*,-1,-7,9
C[C@@H]1CN([C@H](C)CO)C(=O)c2cc(NC(=O)c3ccncc3)ccc2O[C@H]1CN(C)S(C)(=O)=O,1,2,·,·,·
Cn1cnc([N+](=O)[O-])c1Sc1nc2ccccc2[nH]1,·,48,10,·,3
O=C(/C=C/c1ccc(Br)cc1)c1ccc(NC(=O)c2ccco2)cc1,-22,·,8,-2,-38
CCOC(=O)c1ccc(-c2ccc(/C=N/NC(=O)CN(c3ccccc3Cl)S(C)(=O)=O)o2)cc1,-54,-10,71*,-44,20
C[C@@H]1CCCCO[C@@H](CN(C)CC2CCCCC2)[C@H](C)CN([C@H](C)CO)C(=O)c2cc(NC(=O)Cc3ccccc3)ccc2O1,-4,3,·,·,·
COc1ccc(C(=O)NCCSc2ccccc2)cc1,27,·,61*,-4,14
CC(=O)c1cnc2c(-c3ccc(Cl)cc3)cnn2c1C,·,·,4,-36,-67
CCc1ccc(-n2c(SCC(=O)Nc3cc(C)[nH]n3)nc3[nH]ncc3c2=O)cc1,·,·,98*,0,·
O=C(/C=C/c1ccccc1)NC(NC(=S)Nc1ccc(Cl)cc1Cl)C(Cl)(Cl)Cl (configuration not stated),·,·,64*,1,28
C[C@H]1CN([C@@H](C)CO)C(=O)c2cc(NC(=O)CCCCCC(=O)Nc3ccccc3N)ccc2O[C@H]1CN(C)Cc1ccc(Cl)c(Cl)c1,6,18,·,·,·
C[C@H]1CN([C@@H](C)CO)C(=O)Cc2cc(NC(=O)Cc3ccccc3)ccc2O[C@@H]1CN(C)C(=O)Nc1cccc2ccccc12,18,3,·,·,·
